Unmarked numbers belong to inactive results. Calls follow the shape of the dose curve; as a rule, active = well fitted curve in the direction sought with a large enough effect; inconclusive = small, poorly fitted or top-dose-only effect, or another doubt; inactive = no such curve, though single readings can be large or run the other way.

The test is described as follows: Inflammasome Signaling qHTS Counterscreen: IL-1-beta AlphaLISA counterscreen against the NCATS CANVASS Library (AID 1347381).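 Also: cell-free check with purified IL-1β in medium and no THP-1 cells; 0% is about no effect.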 The note with it: Purified IL-1beta AlphaLISA signal interference counterscreen; series mostly up to 57.5 µM; activity change, negative = inhibition: at the top concentration. The text has this:
Natural products and their derivatives continue to be wellsprings of nascent therapeutic potential. However, many laboratories have limited resources for biological evaluation, leaving their previously isolated or synthesized compounds largely or completely untested. To address this issue, the Canvass library of natural products was assembled (https://tripod.nih.gov/canvass), in collaboration with academic and industry researchers, for quantitative high-throughput screening (qHTS) across a diverse set of cell-based and biochemical assays. The pure (>85% purity by liquid chromatography/mass spectrometry [LC/MS]) Canvass library of 346 natural products were submitted by 45 academic laboratories and companies around the world. We collected pure natural products to circumvent deconvolution and structure elucidation due to time and resource limitations. The library was formatted into 1536-well plates and evaluated in 50 qHTS (in an 11-pnt concentration series) bioassays with broad scope of disease-relevant mechanisms. The resulting data set from 50 different assays was then systematically analyzed to identify overall trends and specific natural products with interesting biological activities. Reported herein are the results of each individual qHTS and their corresponding assay protocol. A qHTS assay, based on AlphaLISA technology, was developed to screen the NCATS CANVASS library to look for novel inflammasome inhibitors. The assay detects IL-1B using AlphaLISA anti-IL-1B acceptor and donor beads. Human THP-1 cells were incubated with Canvass compound for 1 hr, followed by stimulation with lipopolysaccharide and ATP to induce inflammasome activation. […] National Center for Advancing Translational Sciences (NCATS), Rockville, MD National Institute of Health (NIH), Bethesda, Maryland
IL-1-beta-counterscreen qHTS protocol: 1. Four microliter of cell culture media (low control, columns 3-4) with 4 pg purified IL-1-beta (high control; columns 1-2 and 5-48) were dispensed into a 1536-well, solid white, tissue culture-treated assay plates using the BioRapTR dispenser. 2. 23 nL of compounds (in DMSO solution) or vehicle control (DMSO) were pin transferred into the assay plates using the Kalypsis pin-tool equipped with a 1536 well pin heads. 3. 1.5 uL AlphaLISA reagent 1 (6 ug/mL anti-IL-1-beta AlphaLISA acceptor beads + 0.6 nM anti-IL-1-beta biotinylated antibody final concentrations) was added using the BioRapTR dispenser. 4. The assay plates were incubated at room temperature for 1 hour. 5. 1.5 uL of AlphaLISA reagent 2 (24 ug/ml AlphaLISA SA-Donor beads, final concentration) was then added to the assay plates followed by a 30 min in the dark incubation at room temperature. 6. The AlphaLISA signal was read by the EnVision plate reader (PerkinElmer) using a 680 nm excitation and 615 nm emission filters.
For orientation: In qHTS, concentration-response curves come from the screen itself.
Turning to `C=C[C@@]1(C)CC[C@@H]([C@H](C)C(=O)/C=C/C(C)(C)O)O1`, the “activity change, negative = inhibition” value is 2.02%.

For `CCC(=O)CCCCC[C@@H]1NC(=O)[C@H]2CCCCN2C(=O)[C@H](C(C)C)NC(=O)[C@H](Cc2cn(OC)c3ccccc23)NC1=O`, the “activity change, negative = inhibition” value is -19.4%.

For the molecule `C[C@]12CCC[C@](C)(C(=O)O)[C@@H]1CC[C@@]1(C)c3cocc3CC[C@H]21`, the “activity change, negative = inhibition” value was 4.08%.

As to `CO/C=C/C(=O)c1cc2cnc3c(N)cc(=NC(=O)C(C)C)c([nH]1)c23`, the “activity change, negative = inhibition” value was 0.482%.

As for `COC(=O)[C@@]12Oc3cccc(O)c3C(O)=C1C(=O)C[C@H](C)[C@H]2O`, the “activity change, negative = inhibition” value is 2.98% [at 114 µM].

Regarding `O=C1CC(c2ccc(O)cc2)Oc2ccccc21` (stereo not given), the “activity change, negative = inhibition” value is 7.85%.

With `COc1ccc2[nH]c3c(c2c1)CCN1C[C@H]2C[C@@H](OC(=O)c4cc(OC)c(OC)c(OC)c4)[C@H](OC)[C@@H](OC)[C@H]2C[C@H]31`, the “activity change, negative = inhibition” value was -8.26%.

Take `C/C(=C\[C@@H](C)CC/C=C/CC/C=C/C(=O)O)[C@H](O)[C@H](C)C(=O)CCCC1CC(=O)NC(=O)C1`: the “activity change, negative = inhibition” value is 5.95%.

`COc1c(O)cc(O)c2c(=O)cc(-c3ccccc3)oc12`: the “activity change, negative = inhibition” value was -8.56%.

With `C/C(=C\CC[C@@H](C)[C@H]1CC[C@]2(C)C3=CCC4C(C)(C)[C@@H](O)C[C@@H](O)[C@]4(C)C3[C@H](O)C[C@@]12C)CO` (stereo not given in full), the “activity change, negative = inhibition” value was -7.45%.

Consider `CC(C)[C@]12CC[C@@]3(C)[C@H](C)CC[C@H](O)[C@@]3(CC1)c1cc3c(cc12)[nH]c1ccccc13`, for which the “activity change, negative = inhibition” value is -9.06%.

On to `[C-]#[N+][C@@]12C(=O)[C@@H]3[C@@H](O[C@@]4(C(=O)N(C)c5cccc1c54)C3(C)C)C(=O)[C@@]2(C)C=C`, for which the “activity change, negative = inhibition” value was -2.34%.

Consider `COc1ccc([C@@H]2c3cc4c(cc3C[C@H](C)C2C)OCO4)cc1OC` (stereo not given in full), for which the “activity change, negative = inhibition” value was -4.22%.

As for `C/C=C(/C)c1cc(O)c(C)c2c1Oc1cc(O)cc(C)c1C(=O)O2`, the “activity change, negative = inhibition” value is 6.84%.

Consider `CC(C)=CCC[C@]1(C)[C@H]2CC(=O)[C@@]3(CO3)[C@@H]1C2`, for which the “activity change, negative = inhibition” value was -9.8%.

As to `O[C@H]1C=C2[C@H]3CN(Cc4cc5c(cc43)OCO5)[C@H]2C[C@@H]1O`, the “activity change, negative = inhibition” value was 7.82%.

In the case of `COC(=O)c1cc2cc3c(c(O)c2c(=O)o1)OC1(CC3)CC2=C(O1)C(=O)c1c(O)c(OC)cc(OC)c1C2=O` (stereo not given), the “activity change, negative = inhibition” value is -17.2%.

Regarding `O=C1OC(CCO)c2cccc(O)c21` (stereo not given), the “activity change, negative = inhibition” value is 1.52%.

Regarding `Cc1occ2c1C(=O)c1c(cc(O)c(O)c1O)C2=O`, the “activity change, negative = inhibition” value was -22.3%.

Consider `C[C@@]1(CCC(=O)Nc2c(O)ccc(C(=O)O)c2O)C(=O)C=C[C@]23C[C@H]4C[C@H](O[C@@]4(C)C2)C31` (stereo not given in full), for which the “activity change, negative = inhibition” value is 6.38%.

Consider `COc1ccc([C@@H]2CC(=O)c3c(cc(O)c(C/C=C(\C)CCC=C(C)C)c3O)O2)cc1`, for which the activity change, negative = inhibition is -7.89% [at 11.5 µM].

For `CC(C)=CCCC(C)(O)[C@H]1CC=C(C)C(O)C1` (stereo not given in full), the “activity change, negative = inhibition” value was 12.1%.

Consider `C/C=C(/C)c1c(Cl)c(O)c(C)c2c1Oc1c(Cl)c(O)c(Cl)c(C)c1C(=O)O2`, for which the “activity change, negative = inhibition” value is 7.92%.

Regarding `C=C1CCC2C(C)(C(=O)O)CCC(CC/C(C)=C/C(=O)NC(CCC(N)=O)C(=O)O)[C@@]2(C)C1` (stereo not given in full), the “activity change, negative = inhibition” value is 4.18%.

For the molecule `O=Cc1ccc2n1C[C@]1(OC2)O[C@H](CO)[C@@H](O)[C@@H]1O`, the “activity change, negative = inhibition” value is -7.65%.

For the molecule `C[C@@]12C[C@@H](C[C@@H]3C(=O)O[C@@H](c4ccoc4)[C@H](OC(=O)c4ccccc4)[C@@H]31)OC2=O`, the “activity change, negative = inhibition” value is -7.32%.

In the case of `C[C@@]12CCC[C@@](C)(C(=O)O)[C@H]1CC[C@@]13C[C@@H](CC[C@H]12)[C@](C)(O)C3`, the “activity change, negative = inhibition” value is 1.14%.

Consider `O=c1cc(-c2ccc(O)c(O)c2)oc2cc(O[C@@H]3O[C@H](CO)[C@@H](O)[C@H](O)[C@H]3O)cc(O)c12`, for which the “activity change, negative = inhibition” value was -15.9%.

Regarding `CN1CC[C@]2(c3cccc4c3N[C@H]3N(C)CC[C@@]43[C@]34CCN(C)[C@H]3Nc3ccccc34)c3ccccc3N[C@H]12`, the “activity change, negative = inhibition” value is -20.1%.

Consider `C/C=C(/C)c1c(Cl)c(OC)c(C)c2c1Oc1c(Cl)c(O)c(Cl)c(C)c1C(=O)O2`, for which the “activity change, negative = inhibition” value was 3.83%.

With `COc1cc(/C=C/C(=O)OC[C@@H](Cc2ccc(O)c(OC)c2)[C@@H](COC(=O)/C=C/c2ccc(O)c(OC)c2)Cc2ccc(O)c(OC)c2)ccc1O`, the “activity change, negative = inhibition” value is -7.39%.

Consider `CC(C)=CCC[C@]12c3cc4c(cc3CC[C@@]1(C)[C@H](C)CC[C@@H]2O)[nH]c1ccccc14`, for which the “activity change, negative = inhibition” value is -5.23%.

Regarding `CC(C)=CCC/C(C)=C/Cc1cc([C@@H]2CC(=O)c3c(cc(O)c(CC=C(C)C)c3O)O2)ccc1O`, the “activity change, negative = inhibition” value was -1.1%.

In the case of `COC(=O)c1cccc2oc(-c3cccc4oc(-c5c(C)cccc5O)nc34)nc12`, the “activity change, negative = inhibition” value was -11%.

Consider `C/C1=C/[C@@H](C)[C@H](O)[C@@H](O)/C=C/CC/C=C/C(=O)O[C@@H]1[C@H](C)C(=O)/C=C/CC1CC(=O)NC(=O)C1`, for which the “activity change, negative = inhibition” value was 3.87%.

As to `CN1CCc2cc3c(c4c2C1(C)C(=O)c1cc(O)ccc1-4)OCO3` (stereo not given), the “activity change, negative = inhibition” value was -5.84%.

On to `C[C@]12CC[C@]3(C1)[C@H](CC2=O)C[C@@H](OC(=O)c1ccccc1)[C@H]1[C@](C)(C(=O)O)CCC[C@@]13C`, for which the “activity change, negative = inhibition” value is -1.24%.

Take `O=C1CC2OCC=C3CN4C5CC3C2[C@@H]2N1c1ccccc1[C@]52C[C@@H]4C1=C[C@H]2C3CC4N(CC[C@@]45c4ccccc4N(C1=O)[C@@H]25)C/C3=C/CO` (stereo not given in full): the “activity change, negative = inhibition” value was -10.5%.

As for `C/C(=C\[C@H](C)C(=O)/C=C/CC1CC(=O)NC(=O)C1)[C@@H]1OC(=O)/C=C/CC/C=C/C[C@@H](O)[C@@H]1C`, the “activity change, negative = inhibition” value is 2.64%.

`C[C@@]12CCC[C@@](C)(C(=O)OP(=O)(O)OC[C@H]3O[C@@H](n4cnc5c(N)ncnc54)[C@H](O)[C@@H]3O)[C@H]1C[C@@H](O)[C@@]13C[C@@H](CC[C@@H]21)[C@](C)(O)C3`: the “activity change, negative = inhibition” value is 7.26%.

The record behind these values is PubChem BioAssay (NCATS).
